Experimental findings from PubChem BioAssay (Tox21) are described below.

The structures appear in SMILES notation. Several values for one entry are separate records, joined by “and”; a condition that tells them apart may be missing. Equal entries are not always repeated. Records with an inconclusive call do not appear. Entries that show only a call come without a potency. The source holds several records for some structures; these can differ, active in one and inactive in another. Activity calls are given as the source filed them. The call rests on the fitted dose curve; in most records, active means well fitted cell-killing curve with a large enough effect in the repeat runs; inconclusive means weak or mixed curves; inactive means flat fitted curve, though single readings scatter.
Potency means the concentration at half of the fitted maximal effect.

A short description of the assay: qHTS assay to identify small molecule antagonists of the estrogen receptor beta (ER-beta) signaling pathway - cell viability counter screen (AID 1259382). Further: nearly all actives have a fitted effect of over 55% in size. The note with it: ER-beta-UAS-bla HEK293T viability, CellTiter-Glo luminescence, 16 h; series mostly up to 92.4 µM. From the text:
U.S. Tox21 Program National Center for Advancing Translational Sciences [NCATS] NIH Chemical Genomics Center [NCGC] U.S. Environmental Protection Agency [EPA] National Institutes of Environmental Health Sciences [NIEHS] National Toxicology Program [NTP] U.S. Food and Drug Administration [FDA] Tox21 Assay Overview: Estrogen receptor (ER), a nuclear hormone receptor, plays an important role in development, metabolic homeostasis and reproduction. Two subtypes of ER, ER-alpha and ER-beta, have similar expression patterns with some uniqueness in both types. Endocrine disrupting chemicals (EDCs) and their interactions with steroid hormone receptors like ER causes disruption of normal endocrine function. To identify the compounds that inhibit ER signaling, an ER-beta-UAS-bla GripTite cell line (Life Technologies, Madison, WI, USA) containing a beta-lactamase reporter gene under the control of an UAS response element was used to screen Tox21 10K compound library. The cytotoxicity of the Tox21 compound library against the ER-beta-bla cell line was tested in parallel by measuring the cell viability using CellTiter-Glo assay in the same wells.
Tox21 Assay Protocol Summary: ER-beta-UAS-bla HEK293T cells were dispensed at 2,000 cells/4 uL of assay medium containing 2% charcoal stripped FBS per well into black wall/clear-bottom 1536-well plates using a Multidrop Combi (ThermoFisher Scientific, Waltham, MA) dispenser. After the assay plates were incubated at a 37C and 5% CO2 for 6 hr, 23 nL of compounds dissolved in DMSO, positive controls or DMSO only was transferred to the assay plate by a Pintool station (Kalypsys, San Diego, CA), followed by addition of 1 uL (1nM as final concentration) of 17-beta-estradiol (E2) in assay medium using a Flying Reagent Dispenser (FRD, Aurora Discovery, San Diego, CA). The plates were incubated at 37C and 5% CO2 for 16 hr. Then 1 uL of LiveBLAzer B/G FRET substrate was added using a Flying Reagent Dispenser, the plates were incubated at room temperature for 2 hours, and fluorescence intensity was measured by an Envision plate reader (PerkinElmer, Shelton, CT). For cell viability readout that measures cytotoxicity, 4 uL/well of CellTiter-Glo reagent was added into the assay plates using a FRD. After 30 min incubation at room temperature, the luminescence intensity in the plates was measured using a ViewLux (PerkinElmer) plate reader.
Regarding `OCCOc1ccccc1`, the Potency result is “inactive”.

`CCn1cc[n+](C)c1C`: the Potency result is “inactive”.

As to `C[C@]12CCC(=O)C=C1CC[C@@H]1[C@@H]2CC[C@]2(C)C(=O)CC[C@@H]12`, the Potency is 47.7 µM (active) and inactive.

`CCCCCCCCCCn1cc[n+](C)c1`: the Potency entry was “inactive”.

As for `O=C(O)CC(O)(CC(=O)O)C(=O)O`, the Potency result was “inactive”.

For the compound `O=c1nc(O)n(Cl)c(=O)n1Cl`, the Potency entry is “inactive”.

As for `CC(=O)[O][Hg][c]1ccccc1`, the Potency was 3.04 µM (active) and 4.33 µM (active) and 8.41 µM (active).

As to `CCCC[n+]1ccc(C)cc1`, the Potency result was “inactive and 60.8 µM (active)”.

On to `CCCC[N+]1(C)CCCCC1`, for which the Potency result is “inactive”.

For the compound `Cc1cc(-c2ccc(N)c(C)c2)ccc1N`, the Potency entry was “inactive”.

Turning to `O=C(O)c1nc(Cl)ccc1Cl`, the Potency result was “inactive”.

In the case of `O=C(O)COc1ccc(Cl)cc1Cl`, the Potency entry is “inactive”.

For the compound `Nc1ccc(Cl)cc1`, the Potency entry is “inactive”.

As to `CCCCCCCCn1cc[n+](C)c1`, the Potency entry is “inactive”.

Regarding `Nc1ccc(-c2ccc(N)cc2)cc1`, the Potency entry is “inactive”.

Turning to `CCCC[N+]1(C)CCCC1`, the Potency entry is “inactive”.

For the compound `CCCCCCn1cc[n+](C)c1`, the Potency entry was “inactive”.

Take `Oc1cccc2cccnc12`: the Potency entry is “inactive”.

With `CN(C)[C@@H]1C(=O)C(C(N)=O)=C(O)[C@@]2(O)C(=O)C3=C(O)c4c(O)cccc4[C@@](C)(O)[C@H]3[C@H](O)[C@@H]12`, the Potency entry was “inactive”.

For `CCCC[n+]1cccc(C)c1`, the Potency result is “inactive”.

Consider `CC[N+]1(C)CCCC1`, for which the Potency result was “inactive”.

For the compound `CC[n+]1ccccc1`, the Potency entry is “inactive”.

On to `CCCCn1cc[n+](C)c1`, for which the Potency entry is “inactive”.

`COP(=O)(OC)C(O)C(Cl)(Cl)Cl` (stereo not given): the Potency result is “inactive”.

Take `CCNc1nc(Cl)nc(NCC)n1`: the Potency result is “inactive”.

As to `COc1ccc(N)cc1`, the Potency entry is “inactive”.

Consider `COc1ccccc1N`, for which the Potency result is “inactive”.

Regarding `Oc1ccccc1-c1ccccc1`, the Potency entry is “inactive”.

For the compound `Cc1cc(Cl)ccc1N`, the Potency result was “inactive”.

In the case of `CCCCCCCCCCCCOS(=O)(=O)O`, the Potency was 54.5 µM (active) and inactive.

With `CCCn1cc[n+](C)c1`, the Potency result is “inactive”.

As to `CNC`, the Potency entry is “inactive”.

Take `CC(=O)O`: the Potency entry is “inactive”.

Consider `COCC(=O)N(c1c(C)cccc1C)C(C)C(=O)OC` (stereo not given), for which the Potency result is “inactive”.

Consider `O=C(O)C(Cl)Cl`, for which the Potency result is “inactive”.

Regarding `O=C(O)CCl`, the Potency result is “inactive”.

Turning to `Nc1ccccc1`, the Potency result is “inactive”.

Turning to `COP(=O)(OC)OC=C(Cl)Cl`, the Potency result is “inactive”.

As for `O=C(O)c1ccccc1O`, the Potency entry was “inactive”.

As to `O=[N+]([O-])c1ccccc1O`, the Potency result was “inactive”.
